The structures appear in SMILES notation. The whole screen tested about 420,000 compounds, of which about 64,000 (15%) were called active. Roughly 27% stayed inconclusive and do not appear here. Calls follow the shape of the dose curve; as a rule, active = well fitted inhibition curve with a large enough effect; inconclusive = small, poorly fitted or top-dose-only effect; inactive = flat fitted curve, though single readings scatter. The list is a sample of the results. A call without a number means that no potency is given here.
Potency is read from the fitted curve at half-maximal effect.

The assay is described as follows: qHTS for Inhibitors of human tyrosyl-DNA phosphodiesterase 1 (TDP1): qHTS in cells in absence of CPT. Also: nearly all actives have a fitted effect of over 55% in size. As to conditions: DT40 Tdp1-/- hTDP1 cells, no CPT, ATP luminescence, 48 h; activity change, negative = growth inhibition: at 46.2 µM (top of the series). Put shortly:
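DT40 Tdp1-/-;hTDP1 cells, no CPT (DMSO vehicle only), 400 cells/well; compounds pin-transferred; ≥48 hr, 37 °C; CellTiter-Glo 30 min RT dark, luminescence read.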
In the case of `COc1ccc(OC(C)C(=O)Nc2cccnc2)cc1` (stereo not drawn), the Potency result was “inactive”.
Take `COc1ccc(C)cc1N(C)C(=O)c1c(C)oc2ncnc(N3CCOCC3)c12`: the Potency entry is “inactive”.
Consider `CC(=O)c1cccc(-c2cnc3c(NC=O)cc(-c4ccccc4Oc4ccccc4)cn23)c1`, for which the Potency was 14.6 µM (active).
For the compound `O[C@H]1C[C@H](c2ccc(Cl)cc2)N(Cc2cccs2)C[C@@H]1n1cc(C2CC2)nn1`, the Potency is 14.6 µM (active).
Take `Cc1ccc(-n2nc3c(c2NC(=O)CCC2CCCCC2)CS(=O)C3)cc1` (stereo not drawn): the Potency entry is “inactive”.
Regarding `COc1ccc(/C=C/c2c(-c3cccc(C)c3)oc3ccc(-c4ccc5c(c4)OCO5)cc23)cc1`, the Potency entry was “inactive”.
In the case of `CCOC(=O)N1CCN(C(=O)Cn2cnc3ccccc3c2=O)CC1` it was “inactive”; in that of `CN(Cc1ccccc1)C(=O)c1cc2c(=O)n(C)c3ccccc3c2s1`, “inactive”.
Regarding `Nn1c(SCC(=O)Nc2nccs2)nncc1=O`, the Potency result was “inactive”.
On to `Cn1cnc(S(=O)(=O)Nc2ccc3c(c2)OCCO3)c1`, for which the Potency result was “inactive”.
With `COc1ccccc1CNC(=O)c1ccc(SC)cc1OC`, the Potency was 15.8 µM (active).
In the case of `CCOC(=O)C1=C(CSc2nccn2C)NC(=O)NC1c1ccc(OC)cc1` (stereo not drawn) it was “inactive”; in that of `NC(=O)[C@H]1CC2(CC(c3cccc(NC(=O)[C@H]4CCC(=O)N4)c3)=NO2)CN1C(=O)c1ccccc1C(=O)c1ccccc1` (stereo partly drawn), “inactive”; in that of `CC(CC(=O)C1C(C)C=CCC1(C)C)NNC(N)=O` (stereo not drawn), “inactive”.
With `COc1ccc(CNC(=O)c2ccc(NC(=O)N3CC4CCCN4c4ccccc43)cc2)cc1` (stereo not drawn), the Potency was 20.6 µM (active).
`Nc1nc2c(ncn2[C@@H]2O[C@H](CNS(=O)(=O)N3CCc4ccccc4C3)[C@@H](O)[C@H]2O)c(=O)[nH]1`: the Potency result was “inactive”.
`S=c1[nH]nc(-c2cccs2)n1/N=C/c1cccs1`: the Potency result is “inactive”.
`C=CCNc1cnn(-c2ccc(C)cc2)c(=O)c1Cl`: the Potency entry was “inactive”.
As for `CC(=O)c1cccc(-c2cnc3c(NC=O)cc(-c4ccc(N5CCN(C)CC5)cc4)cn23)c1`, the Potency was 16.4 µM (active).
For `Cc1ccc(OCC(=O)OCc2cc(=O)n3nc(C4CC4)sc3n2)cc1`, the Potency result was “inactive”.
In the case of `Cn1c(=O)c2c(nc(NCCc3ccccc3)n2Cc2ccccc2Br)n(C)c1=O` it was “inactive”.
Regarding `c1ccc(C2c3[nH]c4ccccc4c3CCN2Cc2cccn2-c2cccnc2)nc1` (stereo not drawn), the Potency was 5.8 µM (active).
Take `CSc1nnc2c(n1)OC(c1ccsc1)N(C(C)=O)c1ccccc1-2` (stereo not drawn): the Potency entry is “inactive”.
For the compound `Cc1ccc(N)cc1-n1c(C)ccc1C`, the Potency result was “inactive”.
Under `CCOC(=O)c1ccccc1NC(=S)N1CCC(C(N)=O)CC1` stands “inactive”.
For `O=[N+]([O-])c1ccc2c(c1)C(O)n1nc(-c3ccccc3)nc1S2` (stereo not drawn), the Potency entry is “inactive”.
As to `COc1cc(NC(=O)CCn2nc(C)cc2C)cc(OC)c1OC`, the Potency entry was “inactive”.
With `CCN1C(=O)C(=O)N(CC(=O)Nc2cc(C)ccc2C)C1=O`, the Potency entry was “inactive”.
As to `COc1ccc(N2CCN(C(=O)c3cccs3)CC2)cc1`, the Potency result was “inactive”.
Consider `CCC(=O)N1CCC(C)(C(=O)Nc2cc(OC)c(OC)c(OC)c2)C1` (stereo not drawn), for which the Potency entry is “inactive”.
Under `Cc1nc2cc(NC(=O)NC3CC3)ccc2n1C` stands “inactive”; under `Cc1nc2ccc(C(=O)N(C)CC3CCCN(CCc4ccc(Cl)cc4)C3)cc2[nH]1` (stereo not drawn), “inactive”.
With `COc1ccc(COCC(O)CN2CCC(C(N)=O)CC2)cc1` (stereo not drawn), the Potency entry was “inactive”.
`Cn1c(=O)c2[nH]c(NCC3CCCO3)nc2n(-c2ccccc2)c1=O` (stereo not drawn): the Potency entry is “inactive”.
As for `O=C(O)CCn1cc(/C=C/C(=O)c2ccc(Cl)cc2)c(-c2cccc(Br)c2)n1`, the Potency is 23.1 µM (active).
For `CCOC(=O)CC(=O)CSc1nc(-c2ccccc2)cc(-c2ccc(Cl)cc2)c1C#N`, the Potency entry was “inactive”.
With `COc1ccc(CNC(=O)[C@H](Cc2c[nH]c3ccccc23)NC(C)=O)cc1OC`, the Potency entry is “inactive”.
For `CCOC(=O)C1CSC(CC(=O)Nc2ccc(OCC)cc2)C(=O)N1` (stereo not drawn), the Potency entry was “inactive”.
Regarding `Cc1sc2c(c1C)c(=O)n(-c1ccccc1)c(=O)n2CC(=O)NCC1CCCO1` (stereo not drawn), the Potency result was “inactive”.
For the compound `Oc1ccc2ccc3cccc[n+]3c2c1`, the Potency result was “inactive”.
As to `Cc1ccnc(NC(=O)c2ccco2)n1`, the Potency entry is “inactive”.
In the case of `CCCCSc1nnc2c(n1)OC=Nc1ccccc1-2`, the Potency entry was “inactive”.
Consider `COCCNC(=O)c1ccc(Cn2c(SCC(=O)NCC3CCCO3)nc3ccc(Br)cc3c2=O)cc1` (stereo not drawn), for which the Potency result is “inactive”.
In the case of `CCNC(=O)c1ccc(OCC(=O)Nc2ccc(F)cc2)c(OC)c1`, the Potency result was “inactive”.
For `COC(=O)c1sccc1NC(=O)CCC1CCCC1`, the Potency entry is “inactive”.
Under `CC(C)C(=O)Nc1oc(-c2ccccc2)cc1C#N` stands “inactive”; under `CC1C(=O)N(Cc2ccccc2)c2ccccc2N1C(=O)c1ccccc1` (stereo not drawn), 13 µM (active); under `CCc1ccccc1NC(=O)NCCN1CCCCC1`, “inactive”.
In the case of `CC(Oc1ccccc1)C(=O)Nc1oc(-c2ccco2)c(-c2ccco2)c1C#N` (stereo not drawn) it was “inactive”; in that of `CC(=O)Nc1cc(-c2ccccc2F)cn2c(-c3cccc(C(F)(F)F)c3)cnc12`, 0.326 µM (active).
Regarding `CC(CC(=O)Nc1cc(C(F)(F)F)ccc1Cl)c1ccccc1` (stereo not drawn), the Potency result is “inactive”.
On to `COc1cc(OC)c2c(-c3cccc(-c4cccc(N)c4)c3)cc(=O)oc2c1`, for which the Potency was 4.61 µM (active).
Consider `Cn1c(CCc2ccccc2)nnc1SCC(N)=O`, for which the Potency entry is “inactive”.
In the case of `Cc1cc2ccccc2n1CCC(=O)O`, the Potency result was “inactive”.
Regarding `Nc1ccccc1/C=N\N=C/c1ccccc1N`, the Potency result is “inactive”.
Regarding `Oc1ccc(Br)cc1C1C=C(c2ccc3c(c2)OCO3)NC(c2ccc(Cl)cc2)N1` (stereo not drawn), the Potency is 5.01 µM (active).
In the case of `O=C(Cn1nc(Cc2cccnc2)c2ccccc2c1=O)NCC1CCCO1` (stereo not drawn), the Potency entry was “inactive”.
In the case of `CCOc1ccc(CN2CCN(Cc3ccon3)CC2CCO)cc1` (stereo not drawn) it was “inactive”; in that of `Cc1c(-c2cccc(NC(=O)C(C)(C)C)c2)nc2ncccn12`, “inactive”; in that of `CCCC(=O)N1CCC1(C)C(=O)NCc1ccc(C(C)C)cc1` (stereo not drawn), “inactive”.
Turning to `Cc1cccc(S(=O)(=O)N(C)C[C@@H]2OCc3cnnn3CCCC(=O)N([C@H](C)CO)C[C@@H]2C)c1`, the Potency entry is “inactive”.
In the case of `CN1CCN(C(=O)CCc2nc(-c3ccc(Cl)cc3)no2)CC1` it was “inactive”.
Turning to `O=[N+]([O-])c1cc2ccccc2nc1-c1ccccc1`, the Potency entry is “inactive”.
`OCC(O)CN(c1ccccc1)c1ccccc1` (stereo not drawn): the Potency result was “inactive”.
On to `Fc1ccccc1/C=N/n1c(-c2cccnc2)n[nH]c1=S`, for which the Potency entry was “inactive”.
`COCCN(C(=O)CC1CCCCC1)c1c(N)n(CC(C)C)c(=O)[nH]c1=O`: the Potency result was “inactive”.
As for `COCCN(C(=O)CSCc1ccc(C)cc1)c1c(N)n(CC(C)C)c(=O)[nH]c1=O`, the Potency entry is “inactive”.
For `CC1CCC2(CC1)NC(=O)N(CC(=O)c1ccc3c(c1)OCO3)C2=O` (stereo not drawn), the Potency result is “inactive”.
In the case of `Cc1cccc(NC(=S)N2CCC(C(=O)c3ccc(F)cc3)CC2)c1` it was 13 µM (active).
Turning to `COc1ccc(C(=O)Nc2ccc(CN3CCOCC3)cc2)cc1`, the Potency entry is “inactive”.
On to `O=C(c1cccs1)C1C(c2ccc(Br)cc2)NC(=S)NC1(O)C(F)(F)F` (stereo not drawn), for which the Potency entry is “inactive”.
For the compound `COCc1[nH][nH]c(=O)c1C=Nc1ccc(F)cc1F`, the Potency result is “inactive”.
With `FC(F)(F)c1cc(Nc2nc3ccccc3c3nncn23)ccc1Cl`, the Potency was 16.4 µM (active).
Turning to `COc1ccc(C(=O)COC(=O)C(O)c2ccccc2)c(OC)c1` (stereo not drawn), the Potency result was “inactive”.
In the case of `O=C(Nc1ccc(N2CCOCC2)c(Cl)c1)c1ccc(S(=O)(=O)N2CCOCC2)cc1`, the Potency was 14.6 µM (active).
`CCC(CC)NC(=O)CSc1nnc(-c2c[nH]c3ccccc23)o1`: the Potency result is “inactive”.
Under `O=C(NCC(=O)N(CC1CCCO1)C(C(=O)NC1CCCCC1)c1ccccc1)c1ccco1` (stereo not drawn) stands “inactive”; under `Cc1ccc(NC2(C#N)C(=O)Nc3ccccc32)cc1` (stereo not drawn), “inactive”.
For the compound `Cc1cccc(C(=O)NCCCN(C)CCCNC(=O)c2cccc(C)c2)c1`, the Potency result is “inactive”.
On to `CCOC(=O)c1c(-c2cccc(N)c2)cn2ccccc12`, for which the Potency result is “inactive”.
With `CS(=O)(=O)N1CCC(C(=O)N2CCN(c3ccccc3)CC2)CC1`, the Potency result was “inactive”.
For the compound `CCc1nnc(NC(=O)c2cccc(S(=O)(=O)N(C)c3ccc(OC)cc3)c2)s1`, the Potency result was “inactive”.
As to `CCCCn1c(SCC(=O)NCC2CCCO2)nc2ccc(N3CCOCC3)cc2c1=O` (stereo not drawn), the Potency result is “inactive”.
Regarding `CC(=O)N(c1ccc2oc(=O)sc2c1)S(=O)(=O)c1ccc(C)cc1`, the Potency is 16.4 µM (active).
`OCC(CO)(CO)NCc1ccc(-c2ccccc2)cc1`: the Potency result is “inactive”.
Under `O=C(OCC(=O)c1cccs1)c1ccc([N+](=O)[O-])o1` stands “inactive”; under `COc1cc(C2CC(=O)Oc3cc(OC)c(OC)c(OC)c32)cc(OC)c1OC` (stereo not drawn), “inactive”.
With `O=C(O)c1ccc2c(c1)C(=O)N(NC(=O)c1ccc(O)cc1)C2=O`, the Potency result is “inactive”.
On to `Cc1ccc(CN2CCN(Cc3ccc(OCCO)cc3)CC2CCO)o1` (stereo not drawn), for which the Potency result is “inactive”.
Under `Cc1cc(C)c2nc(-c3ccco3)cc(C(=O)O)c2c1` stands “inactive”; under `O=C(Nc1ccc(F)cc1)C(CCc1ccccc1)N1CCN(CC(=O)N2CCCC2)CC1` (stereo not drawn), “inactive”.
In the case of `CC1CCCN(CCOCCOc2ccccc2-c2ccccc2)C1` (stereo not drawn) it was 23.1 µM (active).
For the compound `CCN(CC)C(=O)C1=C(C)N(Cc2ccc(OC)cc2)C(=O)C(CC(=O)NCc2ccco2)C1` (stereo not drawn), the Potency entry was “inactive”.
For the compound `Cc1nc2nc[nH]n2c(=O)c1C/C=C/c1ccccc1`, the Potency result is “inactive”.
In the case of `CC1CCCCC12NC(=O)N(CC(=O)Nc1ccc(S(=O)(=O)Nc3ncccn3)cc1)C2=O` (stereo not drawn) it was “inactive”; in that of `COC(=O)c1ccc(/C=C2/C(=O)Oc3ccccc32)cc1`, “inactive”; in that of `CCN(CC)c1ccc(NC(=O)c2ccc(Cl)nc2)cc1`, 2.59 µM (active).
Under `Cc1ccc(S(=O)(=O)c2nnn3c2nc(N2CCN(c4ccccn4)CC2)c2ccccc23)cc1` stands “inactive”.
In the case of `COc1c(O)cccc1-c1nnn(CCC(=O)OCC(=O)c2ccccc2)n1`, the Potency result was “inactive”.
Take `CCOC(=O)c1cc2c(=O)n3ccccc3nc2n(CCCOC)c1=NC(=O)C(C)Oc1ccccc1` (stereo not drawn): the Potency result was “inactive”.
Turning to `COc1ccc2[nH]c(=O)c(CN(Cc3cccnc3)S(=O)(=O)c3ccccc3F)cc2c1`, the Potency is 18.4 µM (active).
`COc1ccccc1CC(=O)NCCc1c[nH]c2ccccc12`: the Potency result was “inactive”.
For the compound `O=C(CSC1=Nc2ccccc2C2=NC(c3ccccc3)C(=O)N12)NCC1CCCO1` (stereo not drawn), the Potency entry is “inactive”.

For the origin of these results see PubChem BioAssay AID686978 (National Center for Advancing Translational Sciences (NCATS), 2013).
